Results published in PubChem BioAssay AID1259417 (TB Discovery Research, Infectious Disease Research Institute, 2018).
Among all 1,100 compounds or so, about 760 (69%) were called active. The rule behind the calls is not given here. The set was probably picked from earlier hits. Some of the results follow.

Assay: M. tuberculosis growth inhibition, HTS (AID 1259417);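 note: bacteria grown with compound for 5 days at 37 °C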
Conditions: stronger effect = higher value, concentration not given here
[1] = M. tuberculosis DsRed fluorescence growth inhibition
[2] = M. tuberculosis growth inhibition

Row | SMILES | inhibition [1] | inhibition [2] [%]
1 | CCOc1ccc2ccccc2c1C(=O)Nc1sc(C)c(C)c1C(N)=O | 9.82% (inactive) | 9.7
2 | COC(=O)C(CC(C)C)NC(=O)/C=C/c1ccc(Cl)cc1 (centres undefined) | 53.1% (active) | 45.8
3 | CCOC(=O)COc1c(Cl)cc(C=C(C#N)c2nc3ccc(OC)cc3[nH]2)cc1Cl | 45.4% (active) | 50.3
4 | CC(C)(C)c1ccc(C(=O)Nc2nnc(-c3ccncc3)o2)cc1 | 64.6% (active) | 77.1
5 | Cc1sc2ncn(C(C)C(=O)OC3CCCCC3)c(=O)c2c1C (centres undefined) | 6.18% (inactive) | 8.72
6 | CCOC(=O)N1CCN(CCC(=O)c2ccc(Cl)cc2)CC1 | 25.5% (active) | 58.7
7 | CCOC(=O)c1cc(-c2csc(COc3ccc(Cl)cc3)n2)on1 | 100% (active) | 99.5
8 | O=C(CCNc1ccc(-c2ccccc2)cc1)c1ccco1 | 34.2% (active) | 84.3
9 | COC(=O)CN1C(c2cccc(Cl)c2)=Nc2ccc(Cl)cc2C1c1ccccc1 (centres undefined) | 10.1% (active) | 40.7
10 | O=C(NCCc1ccc(Cl)cc1)c1ccc(CNc2c(N3CCOCC3)c(=O)c2=O)cc1 | 96% (active) | 88.6
11 | CCOC(=O)CSCC(=O)Nc1c(C(=O)C2CC2)oc2ccccc12 | 27.6% (active) | 48.3
12 | CC(=O)OCCNc1cc(SCc2ccco2)c2nonc2c1[N+](=O)[O-] | 14.7% (inactive) | 11.3
13 | O=C(CSc1nnc(Cc2ccccc2)o1)NCCc1ccccc1 | 63.5% (active) | 42
14 | Cc1ccc(C)c(-c2nnc(NC(=O)C(C)(C)C)o2)c1 | 84.1% (active) | 83.8
15 | NC(=O)C1CCN(C2=NC(=O)C(=Cc3ccc(Cl)cc3Cl)S2)CC1 | 100% (active) | 99.1
16 | O=C(c1ccco1)N(CCCn1ccnc1)c1nc2c(F)cccc2s1 | 91.1% (active) | 97.4
17 | CCOC(=O)CSc1nnc(-c2ccc(OC)cc2OC)o1 | 42.1% (active) | 70.4
18 | CCCC(=O)OCCNc1cc(SCc2ccco2)c2nonc2c1[N+](=O)[O-] | 22% (inactive) | 21
19 | CCCC1(O)CC(c2ccc(Cl)cc2)NC(c2ccc(Cl)cc2)C1C (centres undefined) | 8.53% (inactive) | -21.7
20 | O=C(OCn1nnc2ccccc2c1=O)c1ccccc1 | 40.5% (active) | 44.9
21 | COC(=O)c1c(NC(=O)c2c(F)cccc2F)sc2c1CCC(C(C)(C)C)C2 (centres undefined) | 0.929% (inactive) | -6.55
22 | Cc1cccc(OCc2nnc(SCC(=O)NCCc3ccccc3)o2)c1 | 92.7% (active) | 74.5

Row | SMILES | inhibition [1] | inhibition [2] [%]
23 | Cc1cc(Sc2ncnc(N)c2[N+](=O)[O-])ncn1 | 99.4% (active) | 100
24 | CCOc1ccc(C(=O)Nc2nnc(-c3ccccn3)o2)cc1 | 3.93% (inactive) | -4.77
25 | O=C(NCc1ccco1)c1cc([N+](=O)[O-])cc([N+](=O)[O-])c1 | 97.8% (active) | 93.5
26 | CCc1c(C)sc(NC(=O)c2c(F)c(F)c(F)c(F)c2F)c1C(=O)OC(C)C | 98.2% (active) | 95.8
27 | Cc1cc(Nc2ccc(C)c(C)c2)n2ncc(-c3ccccc3)c2n1 | 5.96% (active) | 38.3
28 | CCOC(=O)c1c(NC(=O)c2c(F)c(F)c(F)c(F)c2F)sc(C(N)=O)c1C | 98.6% (active) | 99.4
29 | CC(Oc1ccc(C(=O)NC2CCCCC2)cc1)C(=O)OCc1ccccc1Cl (centres undefined) | 51% (active) | 69.4
30 | Cc1ccccc1C(=O)Nc1sc2c(c1C(=O)N1CCN(Cc3ccccc3)CC1)CCCCC2 | -0.558% (inactive) | -12.1
31 | O=C(NCc1ccc2c(c1)OCO2)c1cnn2c1NC(c1cccs1)CC2C(F)(F)F (centres undefined) | 100% (active) | 94.1
32 | O=C(Nc1nc2c(s1)CCCC2)c1ccc(Br)s1 | 42.7% (active) | 18.9
33 | O=C(NC12CC3CC(CC(C3)C1)C2)N1CCN(c2cccc(C(F)(F)F)c2)CC1 | 100% (active) | 94.4
34 | c1ccc(-c2nc(NCC3CCCO3)c3ccccc3n2)nc1 (centres undefined) | 95.4% (active) | 94.9
35 | CCOC(=O)N1CCN(C(=O)CSc2nnc(-c3cc(OC)cc(OC)c3)o2)CC1 | 24.7% (inactive) | 11.7
36 | CCOC(=O)COc1cc(OCC(=O)OCC)c2c(=O)cc(-c3ccccc3)oc2c1 | 63.7% (active) | 71.2
37 | Cc1ccc(Cn2c(=N)n(CC(O)c3ccc(Cl)c(Cl)c3)c3ccccc32)cc1 (centres undefined) | 99.8% (active) | 98.9
38 | C[n+]1c2n(c3ccccc31)N=C(c1cc(C(C)(C)C)c(O)c(C(C)(C)C)c1)CS2 | -2.19% (inactive) | 3.98
39 | CC(C)COc1ccc(-c2nn(-c3ccccc3)cc2C(=O)Nc2nccs2)cc1 | 2.38% (inactive) | -24.1
40 | CC(=O)OCC#CCSc1nnc(-c2ccc(Br)cc2)o1 | 49.2% (active) | 48
41 | COc1cccc(-n2nnnc2S(C)(=O)=O)c1 | 99.7% (active) | 100
42 | COC(=O)c1ccc(NC(=O)CC23CC4CC(CC(C4)C2)C3)cc1 | 5.38% (inactive) | -0.346
43 | CC(=O)Nc1nc2ccccc2n1CCOc1ccccc1 | 93% (active) | 92.9
44 | CCC(=O)Oc1ccc(C(=O)Nc2cc3oc4ccccc4c3cc2OC)cc1 | 12% (inactive) | 10.7

Row | SMILES | inhibition [1] | inhibition [2] [%]
45 | Cc1ccc(NC(=O)C(=O)NNC(=O)c2ccco2)cc1Cl | 6.77% (inactive) | 7.85
46 | Cc1ccc(NC(=O)COc2ccc(-n3ccnc3)cc2)cc1Cl | -9.16% (inactive) | -12.4
47 | CCCCOc1ccc(S(=O)(=O)Nc2ccc(I)cc2)cc1 | -1.45% (inactive) | 17.1
48 | N#Cc1c(SCC(N)=O)nsc1SCc1ccccc1Cl | 20.8% (active) | 61.7
49 | CCOC(=O)C1=C(c2ccc(C)cc2)C(=O)c2ccccc2C1=O | 14.4% (inactive) | 16.3
50 | Cc1cc(C(C)(C)C)ccc1OCCCCn1ccnc1 | 99.4% (active) | 99.7
51 | CCOC(=O)c1sc(NC(=O)CCSc2ccccc2)cc1C | 96.9% (active) | 84.1
52 | CC1CC(C)CN(C(=O)COC(=O)c2cc3ccccc3cc2O)C1 (centres undefined) | 36.3% (active) | 90.7
53 | CCN(CC)c1cccc(Oc2nc([N+](=O)[O-])nn2C)c1 | 96.8% (active) | 95.7
54 | CC(C)(C)c1ccc(C(=O)Nc2sc3c(c2C(=O)NCC2CCCO2)CCCC3)cc1 (centres undefined) | 12.8% (inactive) | -13.4
55 | N#Cc1ccccc1NC(=O)CSc1nc2cc3ccccc3cc2[nH]1 | 2.65% (inactive) | 10.4
56 | Cc1ccc2sc(N(CCCn3ccnc3)C(=O)c3ccco3)nc2c1C | 98.6% (active) | 98.1
57 | C=CCOC(=O)COc1ccc2cc(-c3ccc(OC)cc3)c(=O)oc2c1 | 97.2% (active) | 98.4
58 | COc1ccc(C2=CC(c3c(C)nn(-c4ccccc4)c3Cl)n3nnnc3N2)cc1OC (centres undefined) | 99.1% (active) | 93.4
59 | CCOc1cc2c3c(c1)C1(C(=O)N3C(C)(C)C=C2C)C(C#N)=C(N)Oc2cc(O)ccc21 (centres undefined) | 10.6% (inactive) | -4.41
60 | CCc1cc(I)ccc1NC(=O)c1ccc([N+](=O)[O-])o1 | 98% (active) | 98.3
61 | CCCC(=O)N1CCN(c2ccc(NC(=O)c3ccc(-c4ccc(Cl)cc4)o3)cc2Cl)CC1 | 0.329% (inactive) | -21.3
62 | O=C(C[n+]1cc(-c2ccc(Cl)cc2)n2c1CCC2)N1c2ccccc2Sc2ccccc21 | 10.7% (inactive) | 3.46
63 | Cc1ccc(C(C)C)c(OCCCCn2ccnc2)c1 | 98.9% (active) | 100
64 | COC(=O)c1ccc(CSc2nnc(-c3ccncc3)o2)o1 | 14.3% (active) | 39.6
65 | Cc1ccc(-c2csc(Nc3ccc(C(=O)O)c(O)c3)n2)cc1 | 94.8% (active) | 94.9
66 | COC(=O)COc1ccc2c(-c3ccc(OC)cc3)cc(=O)oc2c1 | 97.7% (active) | 98.3

Row | SMILES | inhibition [1] | inhibition [2] [%]
67 | CCOC(=O)CSc1nc(N)c(C#N)c(-c2cccs2)c1C#N | -3.66% (inactive) | 10.2
68 | Cc1ccc(C)c(-c2nnc(NC(=O)c3cc(Cl)sc3Cl)o2)c1 | 99.2% (active) | 96.3
69 | CCN(CC)c1ccc(NC(=S)NCCc2ccc(OC)c(OC)c2)cc1 | 91.5% (active) | 100
70 | Cc1ccc(-n2c(=O)oc3ccc(Cl)cc3c2=O)cc1Cl | 100% (active) | 101
71 | CN(C)CC1CC(C(C)(C)C)CCC1=O (centres undefined) | 63.9% (active) | 85.1
72 | O=C(CSc1n[nH]c(-c2ccc(Cl)cc2)n1)Nc1ccc(F)c(Cl)c1 | -0.872% (inactive) | -10.5
73 | Cc1ccc(Cl)cc1N1CCN(CC(O)COc2ccc(C(=O)c3ccccc3)cc2)CC1 (centres undefined) | 16.7% (inactive) | 1.47
74 | COc1ccc(C(=O)N2N=C(c3ccccc3)CC2(O)C(F)(F)F)cc1 (centres undefined) | 1.52% (inactive) | -2.76
75 | CN(Cc1nc2ccccc2c(=O)[nH]1)Cc1nc2ccsc2c(=O)[nH]1 | 97.2% (active) | 96.7
76 | O=C(Oc1cccc2cccnc12)c1ccc(S(=O)(=O)N2CCCCC2)cc1 | 99.4% (active) | 100
77 | Cc1ccc(-c2nnc(NC(=O)c3ccc([N+](=O)[O-])o3)o2)c(C)c1 | 97.8% (active) | 98.1
78 | CC1CCN(C(=O)COC(=O)c2cc3ccccc3cc2O)CC1 | 75.2% (active) | 96
79 | CCCCSc1ccc(NCCC(=O)c2ccco2)cc1 | 29.9% (active) | 60.7
80 | COc1ccc(-c2nnc(SCC(=O)NCCc3ccccc3)o2)cc1 | 93.3% (active) | 88.5
81 | CCOC(=O)C(C)Sc1ncc(-c2ccc(Cl)cc2)cn1 (centres undefined) | 4.78% (active) | 45.6
82 | O=C(CC12CC3CC(CC(C3)C1)C2)Nc1cccc(Cl)c1 | 64.1% (active) | 34.5
83 | COc1ccccc1-c1nnc(Nc2nc3c(F)cccc3s2)o1 | 30.8% (active) | 84.8
84 | O=C(Nc1ncc(Cc2cccc(C(F)(F)F)c2)s1)c1cccs1 | 24.1% (inactive) | 23.5
85 | Cc1ccc(NCc2nnc(SCC(=O)OC3CCCCC3)o2)c(C)c1 | 91.7% (active) | 95
86 | O=C(Nc1ccc(S(=O)(=O)N2CCC(c3nc4ccccc4[nH]3)CC2)cc1)c1cccc(Cl)c1 | 0.997% (inactive) | -16
87 | COC(=O)c1ccc(NC(=O)CSc2nc(-c3cccc(C)c3)ns2)cc1 | 15.3% (active) | 38.3
